# Results: PubChem BioAssay AID651724 (National Center for Advancing Translational Sciences (NCATS), 2012)
# The campaign covered roughly 340,000 compounds. About 1,700 (0.5%) were called active. Roughly 2% stayed inconclusive and do not appear here. The list comes from a sample in which actives are over-represented; it also holds similar structures and randomly drawn compounds. Unmarked numbers belong to inactive results. No stated cut-off is given here; in the data, active means activity change below about -65%; inconclusive means mostly about -30% to -63%; inactive means weaker than that.
# Test system: CtBP / adenovirus E1A interaction (AlphaScreen)
# Experiment: qHTS Assay for Inhibitors of the CtBP/E1A Interaction
# Conditions: AlphaScreen GST-E1A/His-CtBP binding, 1536-well; hits give low values
# Source text: Carboxyl-terminal binding protein (CtBP) is a co-repressor for many transcription factors. […] Our studies have shown that CtBP is overexpressed in multiple human cancers, including lung, breast, and head and neck cancers. In particular, it is over-expressed in 50% of primary lung cancer and 90% of metastatic lesions. CtBP suppresses epithelial-specific genes as well as genes critical for apoptosis, providing the underlying molecular mechanism for its role in tumorigenesis. […] Based on the above data, we hypothesize that 1) CtBP suppresses the pro-apoptotic and epithelial genes, therefore overexpressed CtBP in human cancer cells increases EMT and cancer survival; 2) decreasing CtBP's function represents a targeted therapy for lung cancer and potentially multiple cancer types. As a co-repressor, CtBP binds to E1A and other transcription factors through a conserved peptide motif to carry out its action. Inhibiting this interaction using small molecules can potentially serve as effective cancer therapeutics.
# To this end, we have developed a homogenous AlphaScreen assay targeting the CtBP/E1A interaction. We performed a large scale HTS of the Molecular Libraries Small Molecule Repository (MLSMR) to identify inhibitors of the CtBP/E1A interaction as potential anti-cancer therapeutics. Compounds identified can also be used as chemical probes to better understand the biological functions of CtBP.
# NIH Chemical Genomics Center [NCGC]
# NIH Molecular Libraries Probe Centers Network [MLPCN]
# Assay Submitter (PI): Rui Zhao, University of Colorado Denver
# The first step of the 5uL AlphaScreen assay is to dispense assay buffer (50 mM Tris, pH 8.0, 300 mM NaCl, 0.05% BSA, 0.02% Tween 20, 1 mM TCEP) into a Greiner 1536 white solid bottom microtiter plate (789175-F). Five microliters is added to Column 1, 4 uL is added to Column 2 and 3 uL is added to Columns 3 through 48. A 5X protein solution (125 nM GST-E1A protein + 125 nM His-tagged CtBP protein) is mixed and 1 uL is dispensed to Columns 3-48. Using a 1536 pintool, 23 nL of compound is transferred to the assay plate and the plate is incubated with a lid at 37 deg C in the dark for two hours. A solution of 5X AlphaScreen beads is mixed (50 ug/mL Glutathione linked donor beads + Nickel chelated acceptor beads) and 1 uL is dispensed to Columns 2-48. The assay plate is incubated for one hour, with a lid, at 37 deg C in the dark. The plate is read using a Perkin Elmer Envision using an AlphaScreen protocol.
# On the % scale 0 is the no-effect control and ±100 the full control effect.
row,Structure (SMILES),activity change
1,O=c1[nH]c(=O)n(Cc2ccccc2)c(O)c1/C=N/Nc1c(F)c(F)c(F)c(F)c1F,4.41%
2,O=C1NCN(c2ccccc2)C12CCN(C(c1cccs1)c1nnnn1C1CCCCC1)CC2 (stereo not given),-7.02%
3,CCCCC(=O)N/N=C/c1c(O)n(CCC2=CCCCC2)c(=O)[nH]c1=O,-82.9% (active)
4,Cc1cccc(-n2c(O)c(/C=N/N3CCOCC3)c(=O)[nH]c2=S)c1,9.2%
5,COc1ccccc1-n1c(O)c(C=NC2CC2)c(=O)[nH]c1=O,7.53%
6,COC(=O)C1=C(c2ccc(OCc3ccccc3)cc2)C[C@@H]2CC[C@H]1N2C(=O)NCc1ccc(Cl)cc1,0.0513%
7,COC(=O)C[C@H]1CC[C@H]2NC[C@@H](O)COC[C@@H]2O1,-7.3%
8,O=C(N/N=C/c1c(O)n(Cc2ccccc2)c(=O)[nH]c1=O)c1ccccc1,-72.7% (active)
9,O=c1[nH]c2ccccc2n1C1CCN(C(c2ccnc3ccccc23)c2nnnn2Cc2ccccc2)CC1 (stereo not given),-7.28%
10,O=c1[nH]c(=S)n(C2CC2)c(O)c1/C=N/N1CCOCC1,-2.5%
11,O=c1[nH]c2ccccc2n1C1CCN(C(c2ccccc2)c2nnnn2Cc2ccccc2)CC1 (stereo not given),-12.7%
12,CC(C)c1ccc(-n2c(O)c(/C=N/N3CCOCC3)c(=O)[nH]c2=S)cc1,-2.7%
13,O=C(N/N=C/c1c(O)n(C2CC2)c(=S)[nH]c1=O)c1ccccc1Cl,-92.7% (active)
14,CCC(C)n1c(O)c(/C=N/Nc2nc3c(c(=O)n(C)c(=O)n3C)n2C)c(=O)[nH]c1=S (stereo not given),-83.2% (active)
15,COC(=O)CN(CCCl)P1(=O)OCCCN1CCCl (stereo not given),2.9%
16,COc1ccc(-n2nnnc2C(c2cccc3ccccc23)N2CCC(n3c(=O)[nH]c4ccccc43)CC2)cc1 (stereo not given),-14.3%
17,CC(=CCOc1ccc2ccc(=O)oc2c1)C1=CC(=O)C(C)(C)O1,1.99%
18,O=C(N/N=C/c1c(O)n(C2CC2)c(=S)[nH]c1=O)c1ccccc1,-92.7% (active)
19,COc1ccc(CCn2c(O)c(C=NC3CC3)c(=O)[nH]c2=O)cc1OC,-7.4%
20,CC/C(=N\NC(=O)c1ccccc1O)c1c(O)n(Cc2ccccc2)c(=O)[nH]c1=O,-5.73%
21,CCOC(=O)[C@]12Cc3ccccc3[C@H]1N(C1CCCCC1)C(=O)c1cc(OC)ccc12,-16.5%
22,O=C(NCC1=C(c2ccc3ccccc3c2)C[C@@H]2CC[C@H]1N2Cc1ccco1)c1cccs1,-23.4%
23,COc1cccc(C(c2nnnn2-c2ccc3c(c2)OCCO3)N2CCC3(CC2)C(=O)NCN3c2ccccc2)c1OC (stereo not given),-13%
24,O=c1[nH]c(=O)n(CCc2ccc(F)cc2)c(O)c1/C=N/N1CCCCC1,-1.47%
25,CCOC(=O)[C@]12Cc3cc(OC)ccc3[C@H]1N(C(C)C)C(=O)c1ccccc12,-1.62%
